The experiment has as its target Polyadenylate-binding protein 1 (Homo sapiens) (UniProt P11940). Put plainly: blockers of PABP interaction with poly(A) – biochemical, fluorescence polarization, uHTS, primary screen (AID 2014).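 Further: calls also rest on retests at 20 µM and on dose response follow-up.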 The following applies: PABP-poly(A) RNA binding, stronger effect = higher value.

The results in this text go back to PubChem BioAssay AID2014 (Sanford-Burnham Center for Chemical Genomics, 2009).

About 3,000 (1%) of roughly 290,000 compounds were called active. How the calls were made is not given here. The sample as a whole holds a higher share of actives than the screen did.

Chain of Polyadenylate-binding protein 1 (Homo sapiens) (P11940 whole entry, looked up): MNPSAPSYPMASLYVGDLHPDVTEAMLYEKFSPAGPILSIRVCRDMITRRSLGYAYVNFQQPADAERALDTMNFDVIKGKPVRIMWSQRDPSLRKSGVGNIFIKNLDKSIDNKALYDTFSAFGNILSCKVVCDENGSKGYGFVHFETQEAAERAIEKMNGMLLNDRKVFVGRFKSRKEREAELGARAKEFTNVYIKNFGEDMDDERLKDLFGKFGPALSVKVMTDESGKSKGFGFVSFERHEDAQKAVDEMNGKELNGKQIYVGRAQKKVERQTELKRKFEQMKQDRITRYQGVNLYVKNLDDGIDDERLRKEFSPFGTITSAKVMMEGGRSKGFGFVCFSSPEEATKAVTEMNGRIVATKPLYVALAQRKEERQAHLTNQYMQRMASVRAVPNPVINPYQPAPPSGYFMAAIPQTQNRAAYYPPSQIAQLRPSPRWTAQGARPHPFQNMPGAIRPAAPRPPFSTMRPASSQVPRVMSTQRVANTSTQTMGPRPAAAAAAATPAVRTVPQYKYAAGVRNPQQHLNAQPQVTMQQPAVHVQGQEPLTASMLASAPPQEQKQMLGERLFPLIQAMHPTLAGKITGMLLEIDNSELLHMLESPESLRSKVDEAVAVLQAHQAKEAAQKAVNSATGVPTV

Turning to `Cc1ccc(C)c(SCc2nc3sc(C(=O)O)c(C)c3c(=O)[nH]2)c1`, where the note is “at 35 µM”, the inhibition was -4% (inactive). As to `CCCc1nc2c(c(=O)c3ccccc3n2C)c(=O)n1-c1cc(C)cc(C)c1`, the inhibition (at 35 µM) is 4.7% (inactive). On the same count and under the same terms, under `CC1=C(C(=O)OCC2CCCCC2)C(c2ccc(F)cc2)NC(=O)N1` (configuration not stated) stands 0.3% (inactive). Same read-out and setting: under `Cc1ccc2nc3c(cc(C(=O)NCCc4ccccc4)c(=N)n3CC3CCCO3)c(=O)n2c1` (configuration not stated) stands 83.3% (active); under `CCOC(=O)C1=C(CCc2ccccc2)NC(=O)NC1c1ccc2ccccc2c1` (configuration not stated), -1% (inactive). Same read-out and setting: under `CCn1c(=O)c2ccccc2n(CC(=O)N2CCCc3ccccc32)c1=O` stands -1.4% (inactive); under `Cc1ccc(S(=O)(=O)N2CC(C)N(S(C)(=O)=O)C2)cc1` (configuration not stated), 2% (inactive).

For `CCN(c1ccccc1)S(=O)(=O)c1cc2c(cc1C)n(C)c(=O)c(=O)n2C`, the inhibition (at 35 µM) is -2% (inactive).

Turning to `COc1ccc(CC(NC(C)=O)C(=O)NC2CCN(C(=O)c3ccc(Cl)cc3)CC2)cc1` (configuration not stated), the inhibition (at 35 µM) was 3.2% (inactive). Same read-out and setting: under `Cc1cc(C)n(CCC(=O)N2CCN(S(=O)(=O)c3ccc(C)c(C)c3)CC2)n1` stands -7.6% (inactive); under `Cc1ccccc1-n1cc(CNC(=O)C2CCC(=O)N(C3CC3)C2)cn1` (configuration not stated), -10.9% (inactive); under `Cc1c(-c2ccccc2)cn2c1-c1ccc(C)n1CC2`, 88.3% (active). Same read-out and setting: under `Cc1cccc(-c2c(NC(=O)c3ccco3)oc3ccc(Cl)cc3c2=O)c1` stands -6.1% (inactive); under `O=c1ccc2cc(S(=O)(=O)Nc3ccccc3F)ccc2o1`, -1.5% (inactive); under `COc1cccc(CC(=O)Nc2nc(-c3ccc(OC)c(OC)c3)cs2)c1`, 3.9% (inactive). The same measure, in the same setting: under `Brc1ccccc1CN1CCC(Cc2ccccc2)CC1` stands 0.9% (inactive); under `O=c1[nH]c(=S)[nH]c2[nH]c(=S)[nH]c12`, 91.1% (active); under `COc1ccc(Cl)cc1NC(=O)c1cccc(N2C(=O)C3CC=CCC3C2=O)c1` (configuration not stated), -3.5% (inactive). Regarding `CCc1ccc(OCC2c3cc(OC)c(OC)cc3CCN2C(C)=O)cc1` (configuration not stated), where the note is “at 35 µM”, the inhibition is 6.8% (inactive).

Turning to `CCN(CC(=O)NCc1cccs1)C(=O)c1ccccc1F`, the inhibition (at 35 µM) is -8.7% (inactive). The same measure, in the same setting: under `COc1cccc(/C=C2/SC(=S)N(CC(=O)NC3C=CS(=O)(=O)C3)C2=O)c1` (configuration not stated) stands 8.2% (inactive); under `NS(=O)(=O)c1cccc(NC(=O)CC23CC4CC(CC(Br)(C4)C2)C3)c1`, -11.5% (inactive). For `Cc1ccc(C(C[N+](=O)[O-])c2c(C)cc3ccccn23)cc1` (configuration not stated), the inhibition runs as follows: (at 35 µM) -2.2% (active); (confirmation repeats, at 20 µM) 72.2%. `O=C(CCc1c[nH]c2ccccc12)NCCOc1ccccc1`: under “at 35 µM”, the inhibition was 3.3% (inactive). As to `Cc1nc(N)nc(SCc2ccc([N+](=O)[O-])cc2)c1N`, the inhibition (at 35 µM) was 7.3% (inactive). On the same count and under the same terms, under `CCOc1ccc(Br)cc1S(=O)(=O)N1CCC(C(=O)O)CC1` stands -2.2% (inactive); under `COc1ccc(NS(=O)(=O)c2ccc(F)cc2F)cn1`, 70.3% (active); under `CCOC(=O)CC1COCCN1C(=O)c1cc(COc2ccc(F)c(F)c2)on1` (configuration not stated), 1.8% (inactive). On the same count and under the same terms, under `CS(=O)(=O)NCc1ccc(C(=O)NCc2ccccc2)cc1` stands 48.1% (inactive); under `CCOC(=O)c1c(S(=O)(=O)Nc2ccc(CN3CCC(C)CC3)cc2)c(C)n(C)c1C`, -2.2% (inactive). Still for that read-out and setting: under `Cc1ccnc(N2C(=O)c3ccc([N+](=O)[O-])cc3C2=O)c1` stands 47.5% (inactive).

For `CC(C)Nc1ccc(-n2nc3ccccc3[n+]2[O-])cc1`, the inhibition (at 35 µM) is 1% (inactive). The same measure, in the same setting: under `CN1/C(=C\C(=O)c2cccnc2Cl)C(C)(C)c2ccccc21` stands -4.7% (inactive). The same measure, in the same setting: under `Cc1ccc2sc(N(CCN(C)C)C(=O)/C=C/c3cccs3)nc2c1C` stands -1.9% (inactive); under `CN=C1S/C(=C\c2ccc(Sc3ccc(Cl)cc3)o2)C(=O)N1C`, -5.7% (inactive); under `CC(=O)OCc1cc2cc(C)ccc2[nH]c1=O`, 9.2% (inactive). Take `CCc1nc2cccnc2n1-c1ccc(C(=O)O)cc1`: the inhibition was 73.7% (active) (at 35 µM) and 87.5% (confirmation repeats, at 20 µM).

On to `Cc1ccc(-c2nc(-c3ccncc3)no2)c(C)c1`, for which the inhibition (at 35 µM) was 9.6% (inactive). The same measure, in the same setting: under `Cc1c(C)c(C)c2[nH]c(=S)[nH]c2c1C` stands 9.8% (inactive); under `O=C(NCCCc1ccccc1)C(=O)NCC1OCCN1S(=O)(=O)c1ccccc1` (configuration not stated), 10.1% (inactive). Take `Cc1cccc(CCNS(=O)(=O)c2ccc3c(c2)NC(=O)CO3)c1`: the inhibition (at 35 µM) was 0.4% (inactive). On to `COc1ccc(NS(=O)(=O)c2cc(NC(=O)/C=C/c3cc(OC)c(OC)c(OC)c3)ccc2N2CCCCC2)cc1`, for which the inhibition (at 35 µM) was -9.8% (inactive).

As for `Cc1cccc2[nH]c(CN(C)C(=O)C3CCC(=O)N(CCc4ccccc4)C3)nc12` (configuration not stated), the inhibition (at 35 µM) was -4.2% (inactive). The same measure, in the same setting: under `CCC(=O)N1CCCc2ccccc21` stands 59.1% (active). Regarding `CC(=O)c1cnc(SCC(=O)O)nc1C`, the inhibition was 54.3% (active) (at 35 µM) and 68.8% (confirmation repeats, at 20 µM). Take `CCOC(=O)C1=C(C)NC(=S)NC1c1cccs1` (configuration not stated): the inhibition (at 35 µM) was 3.2% (inactive). On the same count and under the same terms, under `Cc1cccc(C(=O)NNC(=O)CSc2nnc(C(C)C)n2C)c1` stands 0.1% (inactive); under `COc1ccccc1C(=O)Nc1ccnn1C1CCN(C(=O)C(C)(C)C)CC1`, 8.7% (inactive).

As to `O=C(COC(=O)CCC(=O)c1cccs1)NCc1ccco1`, the inhibition runs as follows: (at 35 µM) 35.9% (inactive); (confirmation repeats, at 20 µM) 32.9%. For the compound `COc1ccc(C)cc1-n1nnnc1SCC(=O)c1cc(C)n(Cc2ccco2)c1C`, for the setting “at 35 µM”, the inhibition is 51.1% (active). As to `CC[C@H]1CN2CCc3cc(OC)c(OC)cc3[C@@H]2C[C@@H]1C[C@H]1NCCc2cc(OC)c(OC)cc21`, under “at 35 µM”, the inhibition is 1.5% (inactive). As for `COc1ccc(N2C(=O)C3CCCN3C2c2cccc(OC)c2)cc1` (configuration not stated), the inhibition (at 35 µM) was -1.1% (inactive). On to `CC(=O)Nc1ccc(/C=N/Nc2ccc(C(=O)c3c(C)cc4ccccn34)cc2[N+](=O)[O-])cc1`, for which, where the note is “at 35 µM”, the inhibition was 9% (inactive). The same measure, in the same setting: under `O=C(c1ccc(S(=O)(=O)N2CCOCC2)cc1)N1CCN(c2ccccc2)CC1` stands 3.8% (inactive); under `CCn1cc(C(=O)N2CC(C)CC(C)C2)c(=O)c2cc(S(=O)(=O)N3CCCC3)ccc21` (configuration not stated), -11.3% (inactive). On to `Cc1cc(=O)n2[nH]c(-c3sccc3-n3c(C)ccc3C)cc2n1`, for which the inhibition (at 35 µM) is 31.1% (active) and the inhibition (confirmation repeats, at 20 µM) was 94.5%. Take `CCOC(=O)N1CCN(C(=O)COCc2cc(-c3ccc4c(c3)OCO4)on2)CC1`: the inhibition (at 35 µM) is 3.8% (inactive). On to `Cc1ccc(Nc2nc(Cl)c(C=O)s2)cc1`, for which the inhibition by setting is: (at 35 µM) 40.3% (inactive); (confirmation repeats, at 20 µM) 44.5%. On to `CN(C(=O)c1c(Cl)cnn1C)C12CC3CC(CC(C3)C1)C2`, for which the inhibition runs as follows: (at 35 µM) 86.8% (active); (confirmation repeats, at 20 µM) 75%.

Consider `Cc1ccc(-n2ncc3c2CCCC3NC(=O)c2cnccn2)cc1C` (configuration not stated), for which the inhibition (at 35 µM) was 5.7% (inactive). `C=CCNc1nnc(SCC(=O)N2CCCCC2)c2ccccc12`: the inhibition by setting is: (at 35 µM) 116% (active); (confirmation repeats, at 20 µM) 56.4%.

Consider `O=C(COc1ccc(/C=N/NC(=O)c2ccc(O)cc2)cc1)Nc1ccc([N+](=O)[O-])cc1`, for which the inhibition was 94.5% (active) (at 35 µM) and 77.2% (confirmation repeats, at 20 µM). Take `Cn1c(=O)oc2cc(S(=O)(=O)NCCC(=O)NCc3ccccc3Cl)ccc21`: under “at 35 µM”, the inhibition is 1% (inactive). Turning to `CCN1CCN(CCNC(=O)c2ccc3c(c2)NC(=O)/C(=C\c2ccc(OC)c(OC)c2)S3)CC1`, the inhibition (at 35 µM) is 6.5% (inactive). Still for that read-out and setting: under `O=C(Cc1ccccc1F)NC1CCSc2ccccc21` (configuration not stated) stands 0.4% (inactive).

For the compound `COc1cc2c(cc1O)[C@H](Cc1ccc(Oc3cc(C[C@@H]4NCCc5cc(OC)c(O)cc54)ccc3O)cc1)NCC2`, the inhibition (at 35 µM) was 0.1% (active) and the inhibition (confirmation repeats, at 20 µM) is 91.3%. As to `COc1ccc(-c2cc(C(=O)N(C)Cc3ccc(OC)c(OC)c3OC)c3ccccc3n2)cc1OC`, the inhibition (at 35 µM) is 48% (inactive). Still for that read-out and setting: under `COc1ccc(-n2c(=O)[nH]c3cc(C(=O)NCCc4ccc(OC)c(OC)c4)ccc3c2=O)c(OC)c1` stands 11% (inactive); under `CCOc1ccc(NC(=O)c2cccc3c2C(=O)N(CC2CCCO2)C3)cc1` (configuration not stated), -7.6% (inactive). For `CC(C)[C@@H](C(=O)O)N(Cc1cccc(CN([C@H](C(=O)O)C(C)C)S(C)(=O)=O)c1)S(C)(=O)=O`, the inhibition (at 35 µM) was 4.8% (inactive).

As to `Cc1nc2c(c(=O)n1Cc1ccco1)c1nc3ccccc3nc1n2Cc1ccccc1`, the inhibition (at 35 µM) was 57.3% (active). Same read-out and setting: under `CCN(C(=O)CSc1nnc(-c2ccncc2)o1)c1ccccc1` stands -2.5% (inactive); under `CC(C)(O)C#Cc1ccc(CN2CCC(CO)(CCc3ccccc3)CC2)cc1`, -2.8% (inactive); under `Clc1ccc(CN2CCCCCC2)cc1Cl`, 17.8% (inactive). As to `CN(C(=O)CN1C(=O)S/C(=C\c2ccccc2F)C1=O)C1CCS(=O)(=O)C1` (configuration not stated), the inhibition (at 35 µM) is 11.1% (inactive). Still for that read-out and setting: under `COc1ccc(NC(=O)c2cc([N+](=O)[O-])ccc2NC(=O)CNC2CCCCC2C)c(OC)c1` (configuration not stated) stands 9.1% (inactive); under `Cc1ccc(S(=O)(=O)N(CC(=O)NCc2ccco2)c2ccccc2C)cc1`, 3% (inactive); under `CCOc1cc(C2/C(=C(/O)c3ccc(S(=O)(=O)N4CCCCC4)cc3)C(=O)C(=O)N2CCOC)ccc1O` (configuration not stated), 1.6% (inactive). Still for that read-out and setting: under `CC1(OC(=O)CCc2ccccc2)C(=O)C=C2C=C(c3ccc(C#N)cc3)N(CCc3ccccn3)C=C2C1=O` (configuration not stated) stands 26.9% (inactive). In the case of `CCCCCCc1cc2cc(-c3nnc(-c4ccccc4)o3)c(=O)oc2cc1O`, the inhibition (at 35 µM) was 102% (active).

With `CCc1c(C)nc2cc(-c3cccs3)[nH]n2c1=O`, the inhibition (at 35 µM) was 3.2% (inactive). On the same count and under the same terms, under `COc1ccc(OC)c(-n2nnnc2SCC(=O)Nc2cc(C)ccc2OC)c1` stands 2.6% (inactive); under `NNC(=O)c1cnn(-c2ccccc2)c1C(F)(F)F`, 10.3% (inactive). Same read-out and setting: under `COc1ccccc1NC(=O)C1CCN(C(=O)c2ccc(C(C)(C)C)cc2)CC1` stands 10.3% (inactive); under `COC(=O)c1cccc(N(C(=O)CNC(=O)c2cccs2)C(C(=O)NCC2CCCO2)c2ccc(OC)c(OC)c2)c1` (configuration not stated), 1% (inactive); under `COCCN1C=C2C(=O)C(C)(OC(=O)C3CCCC3)C(=O)C=C2C=C1c1ccsc1` (configuration not stated), 61% (active).

Regarding `O=C(OCc1cc2ccccc2[nH]c1=O)c1cccnc1`, the inhibition (at 35 µM) was -2.2% (inactive). On the same count and under the same terms, under `CC1=C(C(=O)Nc2ccccc2)C(c2ccco2)C(C#N)=C(SCC(N)=O)N1` (configuration not stated) stands 7.1% (inactive); under `CC(C)[C@H](NC(=O)N1CC(=O)Nc2ccccc21)C(=O)N[C@@H](Cc1c[nH]c2ccccc12)C(=O)O`, -3.1% (inactive).

Take `CCOC(=O)C(C)Sc1nnc(CSc2nc3nc(C)cc(C)n3n2)o1` (configuration not stated): the inhibition (at 35 µM) is 2.5% (inactive). In the case of `CC(Cc1ccccc1)C(=O)N(C)Cc1ccccc1` (configuration not stated), the inhibition (at 35 µM) was 2% (inactive). Same read-out and setting: under `C[C@@H](NC(=O)[C@@H]1Cc2ccccc2CN1)C(=O)NC1CCCC1` stands 21% (inactive).
